These results are taken from PubChem BioAssay AID504834 (National Center for Advancing Translational Sciences (NCATS), 2011).

Molecules are shown by their SMILES. Hit rate of the full screen: of about 320,000 compounds, about 22,000 (6.9%) were called active. Another 27% or so got no clear call; they are omitted. Many of the other results were omitted from the sample, so actives are more common in it than they were. Values without a mark were called inactive. Calls follow the shape of the dose curve; as a rule, active = well fitted inhibition curve with a large enough effect; inconclusive = small, poorly fitted or top-dose-only effect, or another doubt; inactive = no such curve, though single readings can be large or run the other way.
% is scaled to controls: 0 for no effect and ±100 for the full control effect; potency is read from the fitted curve at half-maximal effect.

This experiment in a line: Primary qHTS for delayed death inhibitors of the malarial parasite plastid, 96 hour incubation. The following applies: P. falciparum luciferase reporter growth; series mostly up to 28.7 µM; activity change, negative = inhibition: at the top concentration. The text has this: The goal of this screen is to discover new antimalarial compounds that act by inhibiting the development of the apicoplast in the malarial parasite Plasmodium falciparum. The biochemical processes that make this organelle essential for erythrocytic stage parasites are not well understood. However, antibiotics such as azithromycin and tetracycline, which target the apicoplast translational machinery, have a potent antimalarial effect.
We have developed a cell-based assay that measures parasite growth based on the expression of an integrated copy of a firefly luciferase reporter. To detect small molecules that cause this "delayed death" phenotype, erythrocytes infected with the luciferase-expressing parasites were incubated with compounds for either one or two generations, corresponding to 48 and 96 hours, respectively. Compounds that inhibit parasite growth in the second generation, but not the first, should be enriched in antimalarials that target the apicoplast. Growth inhibition is detected by a decrease in luciferase activity.
Assay Provider: David Fidock and Eric Ekland, Columbia University
Keywords: NIH Roadmap, MLPCN, MLI, MLSMR, qHTS, NCGC, qHTS, malaria, luciferase, viability
Four microliters of infected erythrocytes (2% hematocrit, 0.05% parasitemia final concentration) in culture medium were dispensed and the plates incubated for 96 hours at 37 C in 5% CO2. Two microliters of luciferase detection reagent was added and luminescence was detected by a ViewLux (PerkinElmer) reader.
On the technique in general: Quantitative high-throughput screening tests each substance at several concentrations.
For `N#Cc1cccc(CN2CCC(=O)N(CCO)CC2)c1`, the “activity change, negative = inhibition” value was 93%.

In the case of `COc1ccc(CCNC(=O)CN2C(=O)CCSc3ccccc32)c(OC)c1`, the “activity change, negative = inhibition” value was -12.9%.

As for `CC(C(=O)NC1CCS(=O)(=O)C1)N1C(=O)/C(=C/c2ccc(Cl)cc2)SC1=S` (stereo unspecified), the “activity change, negative = inhibition” value is -0.569%.

`CN1CCN(c2ccc(NC(=O)c3ccccc3)cc2)CC1`: the “activity change, negative = inhibition” value is 29.1%.

In the case of `O=C(COc1cccc2c1CCNC2=O)NC1CCCCC1`, the “activity change, negative = inhibition” value was -3.31%.

For `O=S(=O)(c1ccccc1)c1nc(-c2ccccc2)oc1NCCCN1CCOCC1`, the “activity change, negative = inhibition” value was -3.97%.

As to `CN(C)c1nccc(NCc2ccccc2)c1C#N`, the “activity change, negative = inhibition” value was -1%.

In the case of `COc1ccc(CCC(C)N2CCc3ccccc3C2)cc1` (stereo unspecified), the “activity change, negative = inhibition” value is 1.99%.

For `COc1ccc([C@H]2CC(=O)C=C(/C=C/c3ccc(Cl)cc3)C2)cc1`, the “activity change, negative = inhibition” value was 37.3%.

For `N#CC1=C(N)N(c2ccccc2)C2=C(C(=O)CCC2)C1c1ccccc1` (stereo unspecified), the Potency is 2.08 µM (active).

For `CCN(CC)S(=O)(=O)c1ccc(N2CCOCC2)c(NC(=O)C2CSC3(C)CCC(=O)N23)c1` (stereo unspecified), the Potency was 10.4 µM (active).

Take `Cc1cccc(C)c1NC(=S)N1CCCCCC1`: the “activity change, negative = inhibition” value is 20.3%.

With `Cc1n[nH]c(=O)c2c(NC(=O)COC(=O)c3ncc(Cl)c(Cl)c3Cl)oc(C)c12`, the “activity change, negative = inhibition” value is 22%.

With `O=c1oc2c(CN3CCCCC3)c(O)ccc2c2c1CCCCC2`, the Potency is 10.4 µM (active).

As to `COc1ccccc1C(=O)COC(=O)CSCC(=O)Nc1cc(C)on1`, the “activity change, negative = inhibition” value is 11.2%.

On to `Cc1ccc(S(=O)(=O)c2nc(NCCCn3ccnc3)sc2Cl)cc1`, for which the Potency was 6.57 µM (active).

On to `O=C(NCc1ccccn1)C1CCN(S(=O)(=O)c2ccc(Br)cc2)CC1`, for which the “activity change, negative = inhibition” value was 21.9%.

With `Cc1noc(NS(=O)(=O)c2ccc(NC(=O)c3oc4ccc(F)cc4c3C)cc2)c1C`, the “activity change, negative = inhibition” value is 1.56%.

In the case of `O=C(CN1CCCCCC1)Nc1ccc(S(=O)(=O)N2CCCCC2)cc1`, the “activity change, negative = inhibition” value is 4.97%.

With `O=C(O)CCn1c(Cc2ccccc2)nc2ccccc21`, the “activity change, negative = inhibition” value was -16.9%.

As to `COc1ccc(-c2sc3ccc(OC)cc3c2C#Cc2ccccn2)cc1`, the Potency was 2.33 µM (active).

For the molecule `O=C(c1ccc(Cl)cc1)c1ccc(OCC(O)CN2CCCCC2)cc1` (stereo unspecified), the Potency was 2.33 µM (active).

Take `Oc1ccc(-c2cccc(-c3ccc(O)cc3)c2)cc1`: the “activity change, negative = inhibition” value is 40.9%.

As to `Cc1ccccc1N1CC(C(=O)Nc2ccc(S(=O)(=O)N3CCCC3)cc2)CC1=O` (stereo unspecified), the “activity change, negative = inhibition” value is 9.93%.

As for `Cc1nc(-c2nnc(SCC(=O)Nc3cc(C(F)(F)F)cc(C(F)(F)F)c3)n2C)cs1`, the “activity change, negative = inhibition” value was 25.6%.

Consider `CC(=O)N(CCCN(C)C)c1nc2ccc(C)cc2s1`, for which the “activity change, negative = inhibition” value was 9.36%.

For `FC(F)(F)c1cccc(-c2nc(COc3ccc(Cl)cc3Cl)no2)c1`, the “activity change, negative = inhibition” value was -2.32%.

Regarding `Cc1cccc(-c2oc3ccc(-c4ccc5c(c4)OCO5)cc3c2C#Cc2cncn2C)c1`, the Potency is 1.17 µM (active).

Consider `COc1ccc(N2CCN(C(=O)CCNC(=O)c3ccc(Br)cc3)CC2)cc1`, for which the “activity change, negative = inhibition” value was -2.69%.

In the case of `COC(=O)c1c(NC(=O)CCN2CCOCC2)sc2c1CCCC2`, the “activity change, negative = inhibition” value is 23.4%.

Take `O=C(NNS(=O)(=O)Cc1ccccc1)c1ccc([N+](=O)[O-])cc1`: the Potency result is “inactive”.

`O=C(NC(Cc1ccccc1)C(=O)O)/C(=C\c1ccccc1)NC(=O)c1ccco1` (stereo unspecified): the “activity change, negative = inhibition” value is 110%.

For `Cc1nnc(SCCCn2c(N3CCCCC3)nc3c2c(=O)[nH]c(=O)n3C)s1`, the Potency is 2.08 µM (active).

Consider `COc1ccc(CN2CCC(n3nccc3NC(=O)CCCc3ccccc3)CC2)cc1C`, for which the “activity change, negative = inhibition” value was -13.8%.

As for `CCN(CC)C(=O)CC(c1ccc2c(c1)OCO2)c1c(OC)cc(OC)c2c(-c3ccccc3)cc(=O)oc12` (stereo unspecified), the Potency was 11.7 µM (active).

For the molecule `CCc1cccc(C)c1NC(=O)COC(=O)CC1CCCC1`, the “activity change, negative = inhibition” value was 12.5%.

Consider `O=C(Nc1ccccc1C(=O)NCC1CCCO1)c1ccccc1F` (stereo unspecified), for which the “activity change, negative = inhibition” value is -21.2%.

As to `O=C(CCC1CCCCC1)Nc1cc(C(F)(F)F)ccc1N1CCOCC1`, the Potency is 13.1 µM (active).

With `CCn1cc(C(=O)NCc2ccc3c(c2)OCO3)c2cc(OC)c(OC)cc2c1=O`, the “activity change, negative = inhibition” value was 12%.

For the molecule `Cc1noc(C)c1COc1ccc(C(=O)NCCOc2ccccc2)cc1`, the “activity change, negative = inhibition” value is 34.1%.

Turning to `O=c1oc2ccccc2c(CNc2ccccc2)c1[N+](=O)[O-]`, the “activity change, negative = inhibition” value was 0.143%.

For the molecule `CCOC(=O)N1CCN(C(=O)CN(c2ccc(C)c(C)c2)S(=O)(=O)c2ccccc2)CC1`, the “activity change, negative = inhibition” value was 21.9%.

Consider `COc1ccc(/C=C(\C#N)C(=O)NCCCn2ccnc2)cc1`, for which the “activity change, negative = inhibition” value was -13.6%.

In the case of `CC(NC(=O)C(C)(C)C)C(c1cccs1)N1CCN(Cc2ccccc2)CC1` (stereo unspecified), the “activity change, negative = inhibition” value was -2.32%.

As to `Cc1ccc(-n2nc(C)c(C(=O)O)c2-n2cccc2)cc1`, the “activity change, negative = inhibition” value was 17.1%.

With `CC(C)c1csc(CN2CCC(CO)(Cc3ccccc3)CC2)n1`, the “activity change, negative = inhibition” value was 5.83%.

Consider `CCS(=O)(=O)C1=NSC2=NC(=O)/C(=C\c3ccc(OS(=O)(=O)c4ccccc4)cc3)C(=N)N21`, for which the “activity change, negative = inhibition” value was -0.896%.

Turning to `COc1cccc(NC(=O)N2CCC(NC(=O)C(Cc3cccc(C)c3)NC(C)=O)CC2)c1` (stereo unspecified), the “activity change, negative = inhibition” value was -1.88%.

`CCOC(=O)N1CCN(CCC(=O)Nc2ccccc2)CC1`: the “activity change, negative = inhibition” value was -13.3%.

`O=C(CN(C(=O)CCC(=O)Nc1nccs1)c1ccc(F)cc1)NCc1ccc2c(c1)OCO2`: the “activity change, negative = inhibition” value is 45.9%.

For `Oc1c(C=Nc2cccc3nsnc23)ccc2ccccc12`, the “activity change, negative = inhibition” value is 0%.
